Columns and labels:
Settings in all cases: concentration: 1 μM, replicates: in singlicate; n = 1
MRCKA = system: MRCKA
MRCKB = system: T1, MRCKB
T1 construct: gene CDC42BPB

MST1R = system: MST1R
MST1 = system: T2, MST1
T2 construct: gene STK4

MST2 = system: T3, MST2
T3 construct: gene STK3

MST3 = system: T4, MST3
T4 construct: gene STK24

MST4 = system: MST4
MTOR = system: MTOR
MUSK = system: MUSK
MYLK2 = system: MYLK2
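Further: KINOMEscan kinase panel screen.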

Compound | %Inh (MRCKA) [%] | %Inh (MRCKB) [%] | %Inh (MST1R) [%] | %Inh (MST1) [%] | %Inh (MST2) [%] | %Inh (MST3) [%] | %Inh (MST4) [%] | %Inh (MTOR) [%] | %Inh (MUSK) [%] | %Inh (MYLK2) [%]
Cl.c1ccc(Cn2ccc3cc(Nc4ncnc5ccccc45)ccc32)cc1 [GW275568] | 7 | 11 | 43 | 0 | 22 | 17 | 0 | 16 | 11 | 19
Fc1ccc(Nc2nccc(-c3c(-c4ccc(Cl)cc4)nn4ncccc34)n2)cc1F [GW829058] | 2 | 21 | 0 | 13 | 11 | 0 | 30 | 26 | 26 | 16
Cn1cc(-c2ccc3c(c2)CCN3C(=O)Cc2cccc(C(F)(F)F)c2)c2c(N)ncnc21 [GSK2606414] | 0 | 0 | 6 | 14 | 0 | 0 | 0 | 0 | 6 | 24
CCc1nc(-c2cccc(C)c2)c(-c2ccnc(NC(=O)c3ccccc3)c2)s1 | 0 | 0 | 32 | 11 | 12 | 8 | 9 | – | 0 | 0
Fc1cccc(COc2ccc(Nc3ncnc4nn5ccccc5c34)cc2Cl)c1 [GW689066] | 0 | 0 | 6 | 0 | 0 | 0 | 0 | 3 | 0 | 0

From publication PMC5540273 (PLoS ONE, 2017)
